Experimental data taken from PubChem BioAssay (NCATS).
Records with an inconclusive call do not appear. Activity calls are given as the source filed them. Unless noted, calls follow the shape of the dose curve; as a rule, active = well fitted curve in the direction sought with a large enough effect; inconclusive = small, poorly fitted or top-dose-only effect, or another doubt; inactive = no such curve, though single readings can be large; an effect the other way counts as inactive or inconclusive.

Columns and labels:
[1] = Counterscreen for APE1 Inhibitors: Fluorescent Dye Displacement Validation Assay (AID 1707);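 also: plate controls were ThO with dsDNA and no compound for no effect and ThO without dsDNA for full effect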
How it was run: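 Counterscreen flags promiscuous DNA binders: compounds displacing ThO from duplex DNA (abasic THF site, 50 nM) reduce 540 nm emission (480 nm excitation). ThO 250 nM final; Tris-HCl pH 7.5 with NaCl, MgCl2 and Tween-20.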

[2] = qHTS for differential inhibitors of proliferation of Plasmodium falciparum line 7G8 (AID 1815);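 also: parasite growth measured after three days of incubation; plate controls were vehicle wells for no effect and reference inhibitor wells for full effect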
[3] = qHTS for differential inhibitors of proliferation of Plasmodium falciparum line GB4 (AID 1816); settings: Potency: Plasmodium falciparum GB4 proliferation inhibition;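 also: parasite growth measured after 72 h incubation; 0% = vehicle DMSO and -100% = reference inhibitor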
[4] = qHTS for differential inhibitors of proliferation of Plasmodium falciparum line 3D7 (AID 1876);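 also: parasite growth measured after three days of culture; 0% = vehicle wells and -100% = reference inhibitor wells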
[5] = qHTS for differential inhibitors of proliferation of Plasmodium falciparum line D10 (AID 1877);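 also: parasites grown with compound for 72 h before DNA staining; plate controls were vehicle wells for no effect and reference inhibitor wells for full effect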
[6] = qHTS for differential inhibitors of proliferation of Plasmodium falciparum line Dd2 (AID 1882); settings: Potency: Plasmodium falciparum Dd2 proliferation inhibition;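 also: series mostly up to about 29 µM; plate controls were DMSO vehicle for no effect and 0.29 µM artemisinin for full effect; nearly all actives have a fitted effect of over 65% in size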
How it was run: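 SYBR Green DNA fluorescence (ex 485, em 535 nm) after overnight lysis quantifies parasite growth; compound exposure lasted 72 h at 37 C on infected red cells at 2.5% hematocrit, 0.3% parasitemia (final). Artemisinin 0.29 uM and vehicle wells define normalization.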

[7] = qHTS for differential inhibitors of proliferation of Plasmodium falciparum line W2 (AID 1883); settings: Potency: Plasmodium falciparum W2 proliferation inhibition;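 also: parasites grown with compound for 72 h before lysis and staining; 0% = vehicle wells and -100% = control inhibitor wells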
[8] = qHTS for differential inhibitors of proliferation of Plasmodium falciparum line HB3 (AID 1886); settings: Potency: Plasmodium falciparum HB3 proliferation inhibition;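 also: parasites grown with compound for 72 h before SYBR Green readout; plate controls were vehicle for no effect and reference inhibitor for full effect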
[9] = target: Ferritin light chain (Equus caballus) (UniProt P02791); assay: qHTS Validation Assay for Identification of Novel General Anesthetics (AID 2323); also: series mostly up to about 77 µM; % is scaled to controls: 0 for no effect and ±100 for the full control effect
How it was run: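 Competitive displacement of profluorescent 1-aminoanthracene (1-AMA, 50% saturated solution in PBS) from 10 uM horse-spleen apoferritin. Compounds incubated 10 min at room temperature; fluorescence read at 380 nm excitation/535 nm emission, normalized to free 1-AMA and complex, fitted with four-parameter Hill equation.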

[10] = target: ATP-dependent DNA helicase Q1 (Homo sapiens) (UniProt P46063); assay: qHTS Validation Assay for Inhibitors of RecQ-Like Dna Helicase 1 (RECQ1) (AID 2353);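 also: plate controls were DMSO vehicle for no effect and enzyme-free control for full effect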
How it was run: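 RECQ1T1 50 nM; forked duplex (20 bp + 30-nt ss tails) 200 nM, ATP 2 mM final; pH 8.0, 2 mM MgCl2, 2.5 ug/ml poly(dI-dC); 15 min compound preincubation; discontinuous kinetic read over 2 h at RT.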

[11] = target: RecQ-like DNA helicase BLM (Homo sapiens) (UniProt P54132); assay: qHTS Validation Assay for Inhibitors of Bloom's syndrome helicase (BLM) (AID 2364);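 also: plate controls were DMSO vehicle for no effect and enzyme-free control for full effect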
How it was run: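 BLM 50 nM in 25 mM Tris-HCl pH 8.0, 5 mM NaCl, 2 mM MgCl2, 1 mM DTT, 0.01% Tween-20, 2.5 ug/ml poly(dI-dC); 15 min cpd preinc, RT. Start: 200 nM forked DNA + 2 mM ATP (final). TAMRA read, 2 reads 2 h apart.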

[12] = Validation screen for inhibitors of Lassa infection (AID 463096; calls by dose curve; also: % is scaled to controls: 0 for no effect and ±100 for the full control effect)
[13] = Validation screen for small molecules that induce DNA re-replication in MCF 10A normal breast cells (AID 463097); also: 0% is about no effect; nearly all actives have a fitted effect of over 60% in size
How it was run: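 Readout: Hoechst nuclear fluorescence intensity, 405 ex / 500-530 em, by scanning plate imager; re-replication scored as increase in nuclei with elevated DNA content. Cells exposed to compound 48 hr, 37 C, 5% CO2 beforehand.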

[14] = Quantitative high throughput screen for delayed death inhibitors of the malarial parasite plastid, 96 hour incubation (AID 488745);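 also: luciferase-expressing P. falciparum in erythrocytes at 2% hematocrit and 0.1% parasitemia; series mostly up to about 29 µM; % is scaled to controls: 0 for no effect and ±100 for the full control effect; nearly all actives have a fitted effect of over 70% in size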
How it was run: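 Readout is firefly luciferase luminescence from an integrated reporter in P. falciparum; lower signal marks inhibited growth. Cultures at 2% hematocrit and 0.1% parasitemia were treated with compound across two generations (96 h, 37 C, 5% CO2).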

[15] = Quantitative high throughput screen for delayed death inhibitors of the malarial parasite plastid, 48 hour incubation (AID 488752); also: % is scaled to controls: 0 for no effect and ±100 for the full control effect; nearly all actives have a fitted effect of over 65% in size
How it was run: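 First, compound was pinned into RPMI 1640 medium containing 0.5% Albumax. Next, reporter-parasite-infected erythrocytes were added to 2% hematocrit and 0.1% parasitemia. After 48 h at 37 C under 5% CO2, luciferase detection reagent was added and luminescence read.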

[16] = target: M-phase phosphoprotein 8 (Homo sapiens) (UniProt Q99549); assay: qHTS Validation Assay for Inhibitors for MPP8 Chromodomain Interactions with Methylated Histone Tails (AID 488949);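 also: AlphaScreen signal from MPP8 chromodomain bound to biotinylated H3K9me3 peptide; top concentration of the series differs between compounds; % is scaled to controls: 0 for no effect and ±100 for the full control effect; nearly all actives have a fitted effect of over 55% in size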
How it was run: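 MPP8 (50 nM) was preincubated with biotinylated H3(1-18)K9me3 peptide (50 nM) in PBS pH 7.4, 0.01% Tween-20 for 30 min at room temperature, then with compounds for 30 min; binding was detected by AlphaScreen.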

[17] = target: Transient receptor potential cation channel subfamily V member 1 (Homo sapiens) (UniProt Q8NER1); assay: HTS Assay for Compounds that Act as Enhancers of the Vanilloid Receptor 1 (AID 488979); also: 0% is about no effect
How it was run: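 TRPV1-expressing cells loaded with Fluo-8 calcium dye; compounds added and calcium influx read kinetically for 3 min (agonist phase), then capsaicin at EC20 added and read 2 min more for enhancement. Fluorescence ex 480/em 520 nm.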

[18] = target: Thyrotropin receptor (Homo sapiens) (UniProt P16473); assay: qHTS Assay for Antagonists of the Thyroid Stimulating Hormone Receptor (AID 488980); also: series mostly up to about 58 µM; 0% is about no effect
How it was run: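 HEK293 cells transfected with human TSHR, suspended in HEPES-buffered HBSS with 70 uM RO 20-1724, were treated with compounds plus TSH at EC80 (4 nM final). cAMP was measured by competitive HTRF (cryptate anti-cAMP antibody, cAMP-d2 acceptor).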

[19] = target: Thyrotropin-releasing hormone receptor (Homo sapiens) (UniProt P34981); assay: qHTS for Small Molecule Agonists and Allosteric Enhancers of Human TRH Receptor: Validation Screen for Agonists (AID 493127;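 active = calcium activation more than 3 SD above the typical response in the agonist read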;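 also: intracellular calcium rise by fluo-8 fluorescence before TRH EC20 addition; 0% is about no effect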); settings: TRH receptor agonist cell assay; at 2 µM; active compounds read high
How it was run: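 Compounds are added by online pintool to dye-loaded TRHR cells while fluorescence is recorded every second. A rise in calcium signal during the agonist read marks activation; a later 10 nM TRH addition (EC20) serves the separate enhancer mode.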

[20] = target: Galactokinase (Homo sapiens) (UniProt P51570); assay: qHTS Validation Assay for Inhibitors of Human Galactokinase (GALK) (AID 493189); also: 0% is about no effect
How it was run: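 GALK (5 nM) with 35 uM ATP and 100 uM galactose in HEPES pH8.0, MgCl2, NaCl, DTT, BSA; 1 h at room temperature. Residual ATP read by Kinase-Glo Plus luminescence after 10 min.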

[21] = target: Ubiquitin carboxyl-terminal hydrolase 1 (Homo sapiens) (UniProt O94782); assay: Inhibitors of USP1/UAF1: Pilot qHTS (AID 504865);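 also: rhodamine fluorescence freed from ubiquitin-rhodamine substrate followed over time; top concentration of the series differs between compounds; % is scaled to controls: 0 for no effect and ±100 for the full control effect; nearly all actives have a fitted effect of over 35% in size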
How it was run: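 USP1/UAF1 complex (1nM) preincubated with compound 15 min at room temperature, then Ub-Rho substrate (150nM final) added. Fluorescence read kinetically at 480/540 nm, 6 reads every 60 seconds. Buffer: 50mM HEPES pH 7.8, 0.5mM EDTA, 0.1 mg/ml BSA, 1mM TCEP, 0.01% Tween-20.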

[22] = target: DNA dC->dU-editing enzyme APOBEC-3G (Homo sapiens) (UniProt Q9HC16); assay: qHTS for inhibitors of Vif-A3G interactions: Validation (AID 588379); also: 0% is about no effect
How it was run: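 Yellow fluorescence (Ex 488, Em 500-530) of Vif-coexpressing HeLa A3G-eYFP cells, scanned by Acumen cytometer, reports blocked A3G degradation. Cells plated at 700/well overnight at 37 deg C before compound addition, then a further overnight compound incubation at 37 deg C.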

[23] = target: Voltage-gated inwardly rectifying potassium channel KCNH2 (Homo sapiens) (UniProt Q12809); assay: qHTS Assay for Small Molecule Inhibitors of the Human hERG Channel Activity (AID 588834);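 also: top concentration of the series differs between compounds; % is scaled to controls: 0 for no effect and ±100 for the full control effect; lower thallium flux fluorescence means stronger hERG block; nearly all actives have a fitted effect of over 50% in size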
How it was run: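 In hERG-transduced U2OS cells, dye-loaded for 1 hr at room temperature in dark, test compounds incubated 10 min at 37 °C before thallium stimulation. AC50 values derived by Hill modelling of concentration-response.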

[24] = test system: Zika virus NS2B-NS3 protease; assay: Primary screen GU AMC qHTS for Zika virus inhibitors (AID 1347154);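 also: 0% = no-inhibitor control and -100% = no-enzyme control; nearly all actives have a fitted effect of over 70% in size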
How it was run: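 Unlinked Zika NS2B hydrophilic domain/NS3 protease domain noncovalent complex (25 nM final) in 10 mM Tris-HCl pH 8.0, 0.01% Tween 20, with AMC peptide substrate. Fluorescence (ex 340, em 450 nm) change over 15 min, room temperature; percent inhibition fitted to 4-parameter Hill equation.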

[25] = Primary qHTS for small molecule stabilizers of the endoplasmic reticulum resident proteome: Secreted ER Calcium Modulated Protein (SERCaMP) assay (AID 1508630); also: % is scaled to controls: 0 for no effect and ±100 for the full control effect
How it was run: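 The SH-SY5Y reporter protocol was run at 3 concentrations up to 38.3 uM (primary) or 11 concentrations (follow-up): 16 h compound, 100 nM thapsigargin for 4 h, then extracellular luciferase luminescence.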

DNA dC->dU-editing enzyme APOBEC-3G (Homo sapiens), sequence (Q9HC16 whole entry, looked up): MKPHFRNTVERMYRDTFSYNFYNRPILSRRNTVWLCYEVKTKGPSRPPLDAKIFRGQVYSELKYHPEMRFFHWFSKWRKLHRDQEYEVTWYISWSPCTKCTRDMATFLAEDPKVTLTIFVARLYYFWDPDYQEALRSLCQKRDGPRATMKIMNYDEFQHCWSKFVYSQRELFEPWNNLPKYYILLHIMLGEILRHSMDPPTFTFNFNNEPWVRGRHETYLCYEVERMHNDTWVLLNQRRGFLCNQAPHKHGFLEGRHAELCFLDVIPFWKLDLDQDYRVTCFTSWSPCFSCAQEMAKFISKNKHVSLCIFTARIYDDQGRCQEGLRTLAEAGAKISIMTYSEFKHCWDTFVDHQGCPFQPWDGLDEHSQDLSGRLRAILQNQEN
Ferritin light chain (Equus caballus), sequence (P02791 2-175 limits assumed): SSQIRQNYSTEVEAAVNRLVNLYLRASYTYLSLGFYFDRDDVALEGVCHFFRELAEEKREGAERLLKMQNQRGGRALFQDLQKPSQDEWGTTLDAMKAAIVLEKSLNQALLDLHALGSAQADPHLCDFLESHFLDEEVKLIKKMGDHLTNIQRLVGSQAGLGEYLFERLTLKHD
Galactokinase (Homo sapiens), sequence (P51570 whole entry, looked up): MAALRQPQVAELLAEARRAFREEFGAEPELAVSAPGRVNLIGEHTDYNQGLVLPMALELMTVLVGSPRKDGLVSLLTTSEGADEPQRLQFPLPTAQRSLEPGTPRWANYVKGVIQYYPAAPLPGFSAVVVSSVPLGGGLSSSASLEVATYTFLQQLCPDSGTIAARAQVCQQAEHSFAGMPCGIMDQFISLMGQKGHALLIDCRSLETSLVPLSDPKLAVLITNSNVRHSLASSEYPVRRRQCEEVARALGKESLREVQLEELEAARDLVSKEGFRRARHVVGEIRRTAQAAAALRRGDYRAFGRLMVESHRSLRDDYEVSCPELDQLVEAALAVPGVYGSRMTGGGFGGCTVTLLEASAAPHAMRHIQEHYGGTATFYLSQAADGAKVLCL
ATP-dependent DNA helicase Q1 (Homo sapiens), sequence (P46063 whole entry, looked up): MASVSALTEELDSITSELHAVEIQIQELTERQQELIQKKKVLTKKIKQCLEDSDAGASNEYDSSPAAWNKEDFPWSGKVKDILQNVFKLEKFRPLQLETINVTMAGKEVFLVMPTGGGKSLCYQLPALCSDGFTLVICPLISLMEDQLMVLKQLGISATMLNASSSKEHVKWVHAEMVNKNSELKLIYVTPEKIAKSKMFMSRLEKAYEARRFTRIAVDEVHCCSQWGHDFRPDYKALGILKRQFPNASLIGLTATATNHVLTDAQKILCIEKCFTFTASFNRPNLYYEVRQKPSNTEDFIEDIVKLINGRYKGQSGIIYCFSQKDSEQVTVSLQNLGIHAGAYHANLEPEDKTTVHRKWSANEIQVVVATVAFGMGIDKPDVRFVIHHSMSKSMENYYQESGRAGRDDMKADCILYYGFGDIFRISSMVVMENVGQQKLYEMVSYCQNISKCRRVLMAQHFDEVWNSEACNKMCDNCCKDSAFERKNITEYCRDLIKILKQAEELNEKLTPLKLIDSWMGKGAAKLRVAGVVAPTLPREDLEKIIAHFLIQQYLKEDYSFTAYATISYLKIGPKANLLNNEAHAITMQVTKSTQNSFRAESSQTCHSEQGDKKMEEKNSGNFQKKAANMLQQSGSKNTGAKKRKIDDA
Thyrotropin receptor (Homo sapiens), sequence (P16473 whole entry, looked up): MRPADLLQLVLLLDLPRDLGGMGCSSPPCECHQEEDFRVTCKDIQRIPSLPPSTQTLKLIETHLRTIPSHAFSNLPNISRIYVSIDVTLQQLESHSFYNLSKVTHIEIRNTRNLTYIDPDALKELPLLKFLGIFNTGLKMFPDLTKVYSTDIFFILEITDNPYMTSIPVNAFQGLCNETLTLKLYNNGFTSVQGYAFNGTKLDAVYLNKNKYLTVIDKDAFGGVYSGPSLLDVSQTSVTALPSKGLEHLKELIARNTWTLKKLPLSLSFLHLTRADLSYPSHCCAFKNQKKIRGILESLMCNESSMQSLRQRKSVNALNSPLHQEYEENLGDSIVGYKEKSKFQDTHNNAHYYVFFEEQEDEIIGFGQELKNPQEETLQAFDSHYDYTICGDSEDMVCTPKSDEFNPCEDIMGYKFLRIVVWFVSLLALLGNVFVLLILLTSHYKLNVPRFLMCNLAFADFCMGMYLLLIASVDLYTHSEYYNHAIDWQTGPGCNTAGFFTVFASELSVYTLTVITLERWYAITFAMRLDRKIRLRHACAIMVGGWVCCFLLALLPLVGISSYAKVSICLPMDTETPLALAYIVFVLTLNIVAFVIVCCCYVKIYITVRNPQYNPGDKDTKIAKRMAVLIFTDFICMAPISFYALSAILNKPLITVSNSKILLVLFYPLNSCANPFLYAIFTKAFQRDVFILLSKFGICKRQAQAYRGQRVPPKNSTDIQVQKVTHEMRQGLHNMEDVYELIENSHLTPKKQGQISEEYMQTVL
Thyrotropin-releasing hormone receptor (Homo sapiens), sequence (P34981 whole entry, looked up): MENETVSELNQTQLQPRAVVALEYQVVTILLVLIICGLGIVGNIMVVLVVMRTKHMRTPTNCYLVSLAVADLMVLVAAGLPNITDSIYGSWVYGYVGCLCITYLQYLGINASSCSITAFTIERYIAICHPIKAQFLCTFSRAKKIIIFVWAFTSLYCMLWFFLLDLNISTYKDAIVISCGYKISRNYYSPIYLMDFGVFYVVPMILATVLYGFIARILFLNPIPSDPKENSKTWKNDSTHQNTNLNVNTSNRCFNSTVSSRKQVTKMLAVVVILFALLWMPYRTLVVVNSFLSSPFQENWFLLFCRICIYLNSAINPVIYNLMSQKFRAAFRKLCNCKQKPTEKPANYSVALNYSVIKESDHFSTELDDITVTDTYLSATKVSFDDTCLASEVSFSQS
Voltage-gated inwardly rectifying potassium channel KCNH2 (Homo sapiens), sequence (Q12809 whole entry, looked up): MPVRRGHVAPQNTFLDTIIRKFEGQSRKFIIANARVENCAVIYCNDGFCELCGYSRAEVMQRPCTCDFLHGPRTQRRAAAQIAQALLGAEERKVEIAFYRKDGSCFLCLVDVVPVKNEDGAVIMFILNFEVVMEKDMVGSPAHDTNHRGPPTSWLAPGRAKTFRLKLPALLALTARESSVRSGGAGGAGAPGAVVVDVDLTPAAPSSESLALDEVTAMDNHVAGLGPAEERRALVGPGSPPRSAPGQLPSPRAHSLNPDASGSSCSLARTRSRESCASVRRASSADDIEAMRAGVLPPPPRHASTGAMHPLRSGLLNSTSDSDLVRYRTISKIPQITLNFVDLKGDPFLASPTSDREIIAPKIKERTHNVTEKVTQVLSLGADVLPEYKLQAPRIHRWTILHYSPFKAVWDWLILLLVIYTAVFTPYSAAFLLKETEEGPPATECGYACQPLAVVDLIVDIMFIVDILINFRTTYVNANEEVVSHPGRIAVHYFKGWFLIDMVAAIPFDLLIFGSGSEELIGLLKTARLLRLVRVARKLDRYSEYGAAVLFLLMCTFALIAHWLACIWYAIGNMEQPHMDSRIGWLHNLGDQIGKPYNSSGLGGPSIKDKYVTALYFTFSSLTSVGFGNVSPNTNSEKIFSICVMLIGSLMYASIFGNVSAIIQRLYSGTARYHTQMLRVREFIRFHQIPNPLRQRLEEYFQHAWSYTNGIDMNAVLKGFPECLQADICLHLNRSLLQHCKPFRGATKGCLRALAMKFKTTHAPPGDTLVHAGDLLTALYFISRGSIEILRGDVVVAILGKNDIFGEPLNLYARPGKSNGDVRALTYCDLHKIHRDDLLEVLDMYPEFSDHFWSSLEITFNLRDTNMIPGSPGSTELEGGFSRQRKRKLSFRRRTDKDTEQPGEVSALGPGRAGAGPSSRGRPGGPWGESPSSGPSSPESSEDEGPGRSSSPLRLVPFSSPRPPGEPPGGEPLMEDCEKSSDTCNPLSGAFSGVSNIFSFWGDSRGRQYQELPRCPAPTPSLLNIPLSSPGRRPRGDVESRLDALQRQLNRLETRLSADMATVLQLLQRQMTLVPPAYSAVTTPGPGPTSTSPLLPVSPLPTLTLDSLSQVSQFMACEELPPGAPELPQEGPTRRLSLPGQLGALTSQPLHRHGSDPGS
Transient receptor potential cation channel subfamily V member 1 (Homo sapiens), sequence (Q8NER1 whole entry, looked up): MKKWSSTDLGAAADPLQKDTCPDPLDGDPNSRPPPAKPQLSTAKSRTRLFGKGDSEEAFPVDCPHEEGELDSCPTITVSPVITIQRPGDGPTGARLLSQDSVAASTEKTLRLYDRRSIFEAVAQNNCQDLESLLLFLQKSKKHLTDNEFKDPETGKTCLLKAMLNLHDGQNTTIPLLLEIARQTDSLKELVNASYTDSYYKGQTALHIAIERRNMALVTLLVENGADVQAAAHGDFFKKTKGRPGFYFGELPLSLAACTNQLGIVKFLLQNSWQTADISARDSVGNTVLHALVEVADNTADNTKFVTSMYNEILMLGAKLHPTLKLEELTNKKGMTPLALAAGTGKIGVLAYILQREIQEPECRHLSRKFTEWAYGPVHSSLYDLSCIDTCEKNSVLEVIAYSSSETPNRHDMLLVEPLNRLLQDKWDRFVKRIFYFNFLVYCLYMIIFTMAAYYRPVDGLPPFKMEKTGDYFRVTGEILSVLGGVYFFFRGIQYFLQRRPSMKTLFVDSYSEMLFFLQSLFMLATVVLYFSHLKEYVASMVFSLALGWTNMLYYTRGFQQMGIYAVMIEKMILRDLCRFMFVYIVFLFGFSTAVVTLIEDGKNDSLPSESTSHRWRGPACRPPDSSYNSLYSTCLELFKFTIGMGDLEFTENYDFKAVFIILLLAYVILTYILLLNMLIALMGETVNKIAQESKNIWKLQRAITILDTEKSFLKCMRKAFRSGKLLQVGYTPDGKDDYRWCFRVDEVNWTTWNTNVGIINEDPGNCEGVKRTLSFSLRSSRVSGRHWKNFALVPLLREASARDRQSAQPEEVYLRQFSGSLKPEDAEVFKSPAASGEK

N[C@H](CCCCCP(=O)(O)O)C(=O)O
inactive: Potency [1] | Potency [2] | Potency [3] | Potency [4] | Potency [5] | Potency [6] | Potency [7] | Potency [8] | outcome [9] | Potency [10] | Potency [11] | Potency [12] | Potency [13] | Potency [14] | Potency [15] | Potency [16] | outcome [17] | outcome [18] | activation [19] -0.125% | outcome [20] | Potency [21] | Potency [22] | Potency [23] | Potency [24] | Potency [25]
